Reference: ChEMBL document CHEMBL4513216, “Probing the Open Global Health Chemical Diversity Library for Multistage-Active Starting Points for Next-Generation Antimalarials” (ACS Infect Dis, 2020)
The whole screen tested about 69,000 compounds, of which about 8,600 (12%) showed an effect of 50% or more. This excerpt belongs to a sample that is enriched for strong results.

test system: Plasmodium berghei; assay: Screen against P. berghei liver stage (PbLuc), transformed with Luciferase, at 10uM; assay type: functional, HepG2; conditions: tested at 10 uM

Row | Compound | INHIBITION [%]
1 | CC(C)c1noc(C[S+]([O-])CC(=O)Nc2ccc(F)c(F)c2)n1 (stereo unspecified) | 51.3
2 | CC(=O)Nc1nc2c(s1)C1(CCCC1)Nc1ccccc1S2 | 41.2
3 | c1ccc(CN2Cc3nccn3CC(Cn3cncn3)C2)nc1 (stereo unspecified) | -37.9
4 | Cc1nc(C)c(C(=O)NCc2nc3cccc(C)c3n2C)o1 | 88.8
5 | Fc1ccccc1CN1C[C@@H](OCc2ccncc2)[C@H]2OCCC[C@H]21 | 23.5
6 | CN(C)C(CNC(=O)NCCOc1ccccc1)c1ccco1 (stereo unspecified) | -90.7
7 | O=C(c1ccoc1)N1CCC2(CC1)C(=O)N(CC1CC1)c1ccccc12 | 29.7
8 | CCc1nc(CSCc2csc(CS(C)(=O)=O)n2)cs1 | -29.2
9 | c1ccc2sc(CN3CCOC(Cn4cncn4)C3)nc2c1 (stereo unspecified) | 85.9
10 | Cc1nc(-c2cncnc2C2CCCNC2)no1 (stereo unspecified) | -3.45
11 | CCC(=O)NC(c1ccc(C)cc1)c1cccc(S(C)(=O)=O)c1 (stereo unspecified) | 34.7
12 | CN(C)CC1(O)CCCN(C(=O)Cc2ccc(Cl)c(Cl)c2)C1 (stereo unspecified) | 52.2
13 | Cc1cc(C(F)(F)F)cc(N2C[C@@H](CN(C)CCO)[C@@H](CO)C2)n1 | 0.348
14 | CN1CCCC1CNC(=O)CCCOc1cccc(F)c1 (stereo unspecified) | 11.5975
15 | CCN(CC)C(=O)c1cnc(Sc2nccn2C)c(Cl)c1 | 48
16 | CCN1C[C@@H]2CN(C(=O)NCc3ccccc3)CCC[C@]2(C(=O)O)C1 | 31.4
17 | N#Cc1ccc(C(=O)O)nc1C=Cc1cccc(Cl)c1 | 10.2
18 | Cc1cc(COC(=O)[C@@H]2Cc3ccccc3CN2S(C)(=O)=O)no1 | 5.91
19 | CCO[C@H]1CO[C@@]2(CCCN(S(=O)(=O)c3cccnc3)C2)C1 | 34.6
20 | Cc1nccn1-c1cc(CNC(=O)C2CCCO2)ccn1 (stereo unspecified) | 21
21 | Cc1cc(C(=O)N2CCN(Cc3ccsc3)CC2)c(C)n1C1CC1 | -1.14
22 | Cc1cc(C)c(CNc2cnc3ccccc3n2)c(=O)[nH]1 | -1.35

Row | Compound | INHIBITION [%]
23 | Cc1cnc(N2CCc3c(CNc4ccnc(C)n4)cncc3C2)nc1 | 94.6
24 | COC1COC2(CCN(CC3CC3)CC2)C1 (stereo unspecified) | 15.8
25 | Cc1cc(C)n(CC2CN(Cc3cc(C)on3)CCO2)n1 (stereo unspecified) | 16
26 | CCC(C)NC(=O)c1nnn(-c2cccc3c2CCN(C)C3)c1C (stereo unspecified) | 51.7
27 | COc1ccc(CN2C[C@@H](OCc3ccccn3)[C@H]3COC[C@H]32)cc1 | 34.7
28 | CCn1ncc2c1C(COC)N(C(=O)c1ccsc1)CC2 (stereo unspecified) | 43.9
29 | Cc1nnc(CN(C)CC2CCCCC2)o1 | 27.5
30 | c1ccc(Cc2nnc(CN3CCCC(Cn4cncn4)C3)o2)cc1 (stereo unspecified) | -15.3
31 | Cc1ccc2c(c1)OC(C)CN2C(=O)CCc1cccnc1 (stereo unspecified) | 43.4
32 | COc1ccc(C(=O)CNC(=O)c2nc(Cl)sc2C(C)C)cc1 | -44.2
33 | CNC(=O)C1CCN(CC(=O)Nc2cc(C(C)C)no2)CC1 | 53
34 | O=C(N1CCOCC1)N1CCc2[nH]nc(COc3cccc(Cl)c3)c2C1 | 67.5
35 | Cc1cc(CN2CCN(C(=O)NCc3ccoc3)CC2)no1 | -7.35
36 | Cc1nccc(C2CCCCN2Cc2ccc(F)cc2)n1 (stereo unspecified) | 41.2
37 | Cn1cc(Cl)c(CN(Cc2ccsc2)CC2CCCO2)n1 (stereo unspecified) | 11.5
38 | Cc1cccc(CN2C(=O)CCC23CCN(c2ncc(F)cn2)CC3)n1 | -26.8
39 | Cc1nnc(CN2C[C@H](NC(=O)C3CCOCC3)[C@@H](C(C)C)C2)s1 | 90.2
40 | Cc1nc[nH]c1CN1C[C@@H]2OCCN(c3ncccn3)[C@@H]2C1 | 42.7
41 | Cc1ccc(C2(O)CCN(C(=O)c3sccc3S(N)(=O)=O)CC2)nc1 | -11.3
42 | CCN(CC)C(=O)c1nnsc1-c1ccc(C)cc1 | 54.8
43 | COCCc1noc(CN2CCOC(CN(C)C)C2)n1 (stereo unspecified) | 15.3
44 | CCSc1ccc(C(=O)N2CCCCC2C(=O)N2CCCC2)cn1 (stereo unspecified) | 20.4

Row | Compound | INHIBITION [%]
45 | N#CC1(C(=O)N2CCOC(c3ccc(Cl)cc3)C2)CCCC1 (stereo unspecified) | 57.1
46 | N#Cc1ccc(S(=O)(=O)NC(=O)COc2ccc3c(c2)CCC3)cc1 | 29.25
47 | c1cc(CNc2ccc(-c3nc(C4CC4)no3)cn2)no1 | 1.98
48 | Cc1noc(C)c1-c1ccnc(C2CCN(S(=O)(=O)N(C)C)CC2)c1 | 35.2
49 | O=C(CC1NC(N2CCc3ccccc3C2)=NC1=O)Nc1ccccc1 (stereo unspecified) | 19.3
50 | O=C1CCC2(CCC(NCc3cccnc3)CC2)N1Cc1ccccc1 (stereo unspecified) | 48.2
51 | CCCn1nccc1NC(=O)CN1CCCC1Cn1cc(C)cn1 (stereo unspecified) | 42.3
52 | COc1ccccc1-n1nc(-c2ccco2)n(CC(N)=O)c1=O | 30.9
53 | NC(=O)CN1CCC(c2cccc(Oc3ccccc3)n2)CC1 | -11.4
54 | c1cc(CO[C@@H]2CN(Cc3ccoc3)[C@@H]3CCCO[C@@H]32)ccn1 | 47.5
55 | COc1cccc(CNCc2nnc3n2CC(C(F)(F)F)CC3)c1 (stereo unspecified) | 45.1
56 | Cc1cccc(CNC(=O)c2cccnc2N)c1 | 44.1
57 | Cc1cnn(CC2CCCN2C(=O)c2ccc(-n3cccn3)nc2)c1 (stereo unspecified) | 16.2
58 | O=C(N[C@@H]1CN(Cc2cccs2)[C@@H]2COC[C@@H]21)C1CCC1 | -0.804
59 | O=C1CC2(CCCCN2C(=O)c2ccccc2)CN1CC1CC1 (stereo unspecified) | 29.7
60 | CCN(C)C[C@@H]1CN(C(=O)NC2CCCCC2)C[C@@H]1CO | 24.5
61 | Cc1cs/c(=N\C(=O)Cn2nc(N3CCSCC3)ccc2=O)[nH]1 | 10.1
62 | COc1ccc(OC)c(C(C)NC(=O)c2nn(C)c(C)c2Br)c1 (stereo unspecified) | -1.84
63 | CC(=O)N1CCC(c2cccc(-c3cccc(C(=O)O)c3)n2)CC1 | 25.8
64 | O=C(NC1CC1)[C@H]1C[C@H]2OCC[C@H]2N(Cc2ccc3ccccc3n2)C1 | 38.1
65 | CN(C)C(=O)N1C[C@H](Oc2ccccn2)[C@H]2OCCC[C@H]21 | -6.32
66 | CNC(=O)N1Cc2cc(F)ccc2C2(CCN(C)CC2)C1 | 21.6
